Data: ChEMBL document CHEMBL1157539, “Thousands of chemical starting points for antimalarial lead identification” (Nature, 2010)

Key:
Type in all cases: functional
[1] = system: Plasmodium falciparum; experiment: GSK_TCMDC: Inhibition of Plasmodium falciparum 3D7 in whole red blood cells, using parasite LDH activity as an index of growth. Test compounds present at 2uM
[2] = system: Plasmodium falciparum; experiment: GSK_TCMDC: Inhibition of Plasmodium falciparum Dd2 in whole red blood cells, using parasite LDH activity as an index of growth. Test compounds present at 2uM
[3] = system: HepG2; experiment: GSK_TCMDC: Percent inhibition of human HepG2 cell line. Test compounds present at 10uM.

O=C(Cc1ccccc1)NC(Nc1ccc([N+](=O)[O-])cc1)C(Cl)(Cl)Cl (centres undefined)
Inhibition [1]: 99% | Inhibition [2]: 100% | Inhibition [3]: 21%

CCN(CC)CCN(Cc1ccc(-c2ccc(C(F)(F)F)cc2)cc1)C(=O)c1ccc(-c2ccc(C#N)cc2)cc1
Inhibition [1]: 89% | Inhibition [2]: 31% | Inhibition [3]: 38%

O=C(Nc1cccc(-c2nn3ccccc3c2-c2ccnc(Nc3ccc(C(=O)N4CCOCC4)cc3)n2)c1)c1c(F)cccc1F
Inhibition [1]: 99% | Inhibition [2]: 97% | Inhibition [3]: 72%
